In the supplement of paper PMC7411640:
Structures can show the parent of a compound that is named as a salt.

Test system: MDA-MB-468
Test: phospho-S6 immunofluorescence (DAPI-normalised), per-plate z-score; higher = higher phospho-S6 signal (less pathway suppression)
Settings: 24 h
Experimental: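 GPCR-targeted compound library (MedChemExpress HY-L006) tested on MDA-MB-468 PTEN-null TNBC cells in 384-well plates at 0.1, 1 or 10 uM, combined with vehicle, GDC0941 450 nM or lapatinib 1 uM, for 24 h. Phospho-S6 (S240/244) immunofluorescence normalised to DAPI and expressed as a per-plate z-score; values are the mean of biological triplicates.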

Structure (SMILES)	phospho-S6 immunofluorescence (z-score) (co-treatment: GDC0941 450 nM)	phospho-S6 immunofluorescence (z-score) (co-treatment: lapatinib 1 uM)	phospho-S6 immunofluorescence (z-score) (co-treatment: vehicle)
CCCN(CCc1cccs1)[C@H]1CCc2c(O)cccc2C1 [Rotigotine (Hydrochloride)] (compound 10 µM)	-0.16	0.3	-0.63
Cc1ccc(-c2n[nH]c3c2C(c2cccc(O)c2)N(c2ccc(C(=O)O)cc2)C3=O)cc1 (centres undefined) (compound 10 µM)	0	0.5	-0.12
OCCOCCN1CCN(C2=Nc3ccccc3Sc3ccccc32)CC1 [Quetiapine] (compound 10 µM)	0.95	-0.32	0.64
CC(C)OC(=O)N1CCC(Oc2ncnc3c2cnn3-c2ccc(S(C)(=O)=O)cc2F)CC1 (compound 10 µM)	-0.32	-0.15	-0.38
CC(=O)OC(C)C[N+](C)(C)C (centres undefined) [Methacholine (chloride)] (compound 10 µM)	0.63	0.47	1
C[C@H](NC(=O)c1c(C(F)F)nn(C)c1Oc1cccc(C(F)(F)F)c1)c1ccc(C(=O)O)cc1 (compound 10 µM)	0.32	0.46	-0.56
COc1cc(NC(=O)c2ccccn2)ccc1Cl (compound 10 µM)	-0.65	-0.21	0.28
COc1ccc(C2CC(c3ccccc3)=NN2c2ccc(S(N)(=O)=O)cc2)cc1 (centres undefined) (compound 10 µM)	-3.22	-0.2	-6.71
CCCCc1nc(Cl)c(CO)n1Cc1ccc(-c2ccccc2-c2nnn[nH]2)cc1 [Losartan (potassium)] (compound 10 µM)	0.74	0.83	0.81
CN(C)CCOC(C)(c1ccccc1)c1ccccn1 (centres undefined) [Doxylamine (succinate)] (compound 10 µM)	0.33	-0.64	0.58
CN(C)C(=O)CCSC(SCCC(=O)O)c1cccc(/C=C/c2ccc3ccc(Cl)cc3n2)c1 (centres undefined) [MK-571 (sodium salt)] (compound 10 µM)	-0.65	0.9	1.28
CCn1c2ccccc2c2cc(Nc3ccnc(NCCCN4CCOCC4)n3)ccc21 (compound 10 µM)	-3.59	-8.74	-10.3
CC1(C)O[C@@H]2C[C@H]3[C@@H]4CCC5=CC(=O)C=C[C@]5(C)[C@@]4(F)[C@@H](O)C[C@]3(C)[C@]2(C(=O)CO)O1 [Triamcinolone (acetonide)] (compound 10 µM)	-1.69	1.39	-1.2
CC(C)NCC(O)COc1ccc(CCOCC2CC2)cc1 (centres undefined) [Betaxolol (hydrochloride)] (compound 10 µM)	0.79	0.07	0.74
c1ccc2c(c1)OCC(CN1CCCCC1)O2 (centres undefined) [Piperoxan (hydrochloride)] (compound 10 µM)	0.28	0.61	0.8
N#Cc1cc(NC(=O)C(=O)O)c(Cl)c(NC(=O)C(=O)O)c1 [Lodoxamide] (compound 10 µM)	0.92	0.6	0.66
CN1CCN(C2=Nc3ccccc3Oc3ccc(Cl)cc32)CC1 [Loxapine] (compound 10 µM)	0.6	-0.55	0.95
CC(C)Oc1ccc(-c2nc(-c3cccc4c3CC[C@@H]4NCCO)no2)cc1C#N [Ozanimod] (compound 10 µM)	0.72	-0.62	-0.3
CN1CCN2c3ccccc3Cc3ccccc3C2C1 (centres undefined) [Mianserin (hydrochloride)] (compound 10 µM)	1	-0.76	1.67
Cc1noc(-c2ccc(-c3ccc(CC(=O)O)cc3)cc2)c1NC(=O)O[C@H](C)c1ccccc1 (compound 10 µM)	0.62	1.57	0.63
CC[C@@H]1C(=O)OC[C@@H]1Cc1cncn1C [Pilocarpine (Hydrochloride)] (compound 10 µM)	-0.79	-0.13	-0.68
CNC(=O)[C@H]1O[C@@H](n2cnc3c(NCc4cccc(I)c4)nc(Cl)nc32)[C@H](O)[C@@H]1O (compound 10 µM)	-1.27	-1.18	-2.34
Clc1ccc(CCCOCCCN2CCCCC2)cc1 [Pitolisant (hydrochloride)] (compound 10 µM)	0.75	-0.69	-0.12
